# KDM4E inh = inhibitors of human JMJD2E histone demethylase; JMJD2E catalytic domain, FDH-coupled NADH fluorescence (FDH is formaldehyde dehydrogenase); Potency, µM (series often up to 57.1 µM), hits mostly inhibitors; B2RXH2; 1.6% of 230,000 active; AID 2147; active = well fitted inhibition curve with a large enough effect, not every such curve was filed as active; inconclusive = small, poorly fitted or top-dose-only effect, or another doubt; inactive = no such curve, though single readings can be large or run the other way; note: nearly all actives have a fitted effect of over 50% in size
# Target sequence (B2RXH2 1-337 limits assumed): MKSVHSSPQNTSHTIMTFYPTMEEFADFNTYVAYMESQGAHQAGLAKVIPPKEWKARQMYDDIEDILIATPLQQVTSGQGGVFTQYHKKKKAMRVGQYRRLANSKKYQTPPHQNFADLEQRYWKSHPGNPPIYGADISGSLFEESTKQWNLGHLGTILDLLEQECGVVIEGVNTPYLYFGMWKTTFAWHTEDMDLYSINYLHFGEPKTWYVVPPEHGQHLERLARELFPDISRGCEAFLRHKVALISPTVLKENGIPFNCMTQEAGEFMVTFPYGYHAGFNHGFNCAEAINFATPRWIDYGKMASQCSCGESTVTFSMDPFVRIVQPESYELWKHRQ
# Tau FP inhib = tau fibrillization inhibition (FP); K18 P301L tau heparin fibrillization, Alexa594 FP, 6 h; Potency, µM (series often up to 57.7 µM), most hits filed as inhibitors; 0.39% of 280,000 active; AID 1468; note: nearly all actives have a fitted effect of over 55% in size
# Target sequence (P10636 561-689 P618L limits assumed): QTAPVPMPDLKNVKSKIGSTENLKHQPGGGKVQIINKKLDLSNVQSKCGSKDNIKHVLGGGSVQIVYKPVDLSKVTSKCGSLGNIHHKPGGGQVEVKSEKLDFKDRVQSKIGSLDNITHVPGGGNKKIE
#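 K18 P301L tau (15 uM unlabeled/0.24 uM Alexa 594-labeled, final) + compound + heparin 20 uM final; 100 mM NaOAc pH 7; 6 hr 37 C; ThT 30 uM final added, 1 hr RT; FP ex 555/em 632 nm.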
# Tau fluor counter = counter-screen for tau fibril formation inhibitors | 0.93% of 280,000 active | tau K18 P301L Alexa594 fluorescence, heparin fibrillization | Potency, µM (highest dose often 57.7 µM); note: nearly all actives have a fitted effect of over 55% in size
#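 Human K18 P301L tau (15 uM unlabeled plus 0.24 uM Alexa 594-labeled, final) in 100 mM sodium acetate pH 7 was mixed with compound and 20 uM heparin and incubated 6 hr at 37 C.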
# FBPA coupling cs = inhibits coupling enzyme system, counter-screen for aldolase hits; 0.67% of 290,000 active; coupling enzyme system counterscreen, AmpLite Red fluorescence; activity change, negative = inhibition, % at 58.2 µM, hits read low; in the data active = activity change below about -30%
#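 Activity here indicates interference with the coupling reaction, not aldolase inhibition. Compounds at 57.5 uM final met coupling enzymes for 10 min at RT; substrate and AmpLite Red detection followed, with a 525/598 nm fluorescence read after 20 min.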
# Sfp inh = Sfp phosphopantetheinyl transferase inhibition. Q9F4F7. Biochemical Sfp PPTase activity, qHTS. Potency, µM, most hits filed as inhibitors. 3.5% of 310,000 active;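 note: the enzyme is Sfp with the accession as filed and its product quenches rhodamine fluorescence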
#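 With Hepes-Na pH 7.6 buffer containing 10 mM MgCl2, Sfp (15 nM) modified BHQ-2-YbbR (12.5 uM) using rhodamine-CoA (5 uM). Two reads 30 minutes apart at 525/598 nm yielded each well's rate.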
# Tau fibril ThT = tau fibrillization inhibition (ThT binding) | 2.1% of 270,000 active | Potency, µM (doses to about 57.4 µM), hits mostly inhibitors | recombinant tau K18 P301L (four-repeat tau fragment), heparin-induced fibrillization, ThT fluorescence | P10636; note: nearly all actives have a fitted effect of over 55% in size
#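 Recombinant human tau K18 fragment […] carrying P301L, 15 uM unlabeled plus 0.24 uM Alexa 594-labeled, was fibrillized with 20 uM heparin in 100 mM sodium acetate pH 7 for 6 hr at 37 C; 30 uM ThT fluorescence read after 1 hr.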
# Hits are given with their value; n = inactive; u = inconclusive; x = not tested or not shown; ! = a repeat was not active; [ ] = dose if it differs, or a comment. In the library only some 5.3% were active in any assay of this set; here they are far more common. Unless noted, calls come from the whole dose curve; as a rule, active = well fitted curve in the direction sought with a large enough effect; inconclusive = small, poorly fitted or top-dose-only effect, or another doubt; inactive = no such curve, though single readings can be large; an effect the other way counts as inactive or inconclusive.
SMILES,KDM4E inh,Tau FP inhib,Tau fluor counter,FBPA coupling cs,Sfp inh,Tau fibril ThT
Cc1cccn2c(=O)c3cc(S(=O)(=O)c4ccccc4)c(=N)n(Cc4ccco4)c3nc12,u,n,n,n,56µM,n
COc1ccc(-c2cc3ccc(O)c(CN4CCOCC4)c3oc2=O)cc1OC,x,n,n,x,x,n
C=C(CC)C(=O)c1ccc(OCC(=O)O)c(Cl)c1Cl,n,n,n,n,20µM!,u
CN(C)CCN(Cc1cc2cc3c(cc2[nH]c1=O)OCO3)C(=S)NCc1ccco1,u,n,n,n,n,n
COC(=O)c1c(NC(=O)Cc2ccccc2)sc2c1C(C(=O)OC)CC2 (centres undefined),n,n,n,n,79.4µM,u
COC(=O)CSc1ccnc2cc(Cl)ccc12,n,n,n,n,n,n
COc1ccc(CNC(=O)c2cc3ccccn3n2)c(OC)c1,x,n,n,x,x,n
COC(=O)c1ccccc1NC1=C/C(=N\S(=O)(=O)c2ccc(C(=O)O)cc2)c2ccccc2C1=O,x,x,x,-48.2,56.2µM,x
CC1=NN2C(=N)/C(=C\c3ccc(SCc4ccccc4)o3)C(=O)N=C2S1,n,n,n,n,n,u
COC(=O)C1=C(C)N(CCc2ccccc2)C(=O)/C1=C\c1ccco1,n,n,n,n,50µM,18µM
COc1ccc(OC)c(Nc2nc(-c3sc(NC(=O)C(C)(C)C)nc3C)cs2)c1,u,n,14µM[quencher],n,n,u
Cn1c(=N)n(CC(=O)c2ccc(Br)s2)c2ccccc21,n,u,n,n,n,n
N[C@@H]1C(O)OC(CO)C(O)C1O (some centres undefined),n,n,n,n,n,n
C#CCSC1=C(C#N)C(c2cccs2)C(C(=O)OCC)=C(C)N1 (centres undefined),u,n,n,n,28.2µM,u
COc1ccc(CSC(=N)N)cc1[N+](=O)[O-],n,n,n,n,n,n
COc1ccc(Cl)cc1C(=O)Nc1ccc2oc(-c3ccc(C(C)(C)C)cc3)nc2c1,x,n,n,x,x,n
Cc1ccc(-c2cc(C(F)(F)F)n3nc(C(=O)Nc4sc5c(c4C#N)CCC(C)C5)cc3n2)cc1 (centres undefined),x,n,n,x,x,n
O=C1CSC(c2cn(-c3ccccc3)nc2-c2cc3ccccc3o2)N1Cc1ccccc1 (centres undefined),u,n,n,n,n,n
CSc1nncc(/C(C)=N\Nc2cccc(C)c2)n1,n,n,n,n,n,u
CCn1c(=O)cc(OCC(=O)NCc2ccc(C)o2)c2ccccc21,n,n,n,n,32µM,n
Cc1cc2c(c(=O)o1)[C@@H](O)[C@H]1O[C@@H]1C2=O,x,u,u,n,n,u
COc1ccc(NS(=O)(=O)c2ccc(N3CCCC3)c(N)c2)cc1,x,x,x,n,n,x
CNc1oc(-c2ccccc2)nc1S(=O)(=O)c1ccc(C)cc1,x,x,x,x,n,x
COc1cccc(O)c1CN1CCC(C(=O)Nc2ccc(-c3cccc(C)c3)cc2)CC1,x,x,x,n,79µM,x
Cc1cc(NC(=S)N(Cc2ccc(Cl)cc2)Cc2ccc(C(=O)O)cc2)ccc1Cl,n,n,n,n,n,n
SMILES,KDM4E inh,Tau FP inhib,Tau fluor counter,FBPA coupling cs,Sfp inh,Tau fibril ThT
Cc1nc(SCC(=O)c2cccs2)c2oc3ccccc3c2n1,n,n,n,n,79µM,u
Cc1ccc(C2C3CSCC=C3C(C#N)=C(N)C2(C#N)C#N)cc1 (centres undefined),u,u,n,n,u,20µM
COc1ccc(C(=O)NC2=NCCS2)cc1,x,x,x,n,n,x
Cc1[nH]c2ccccc2c1/C=N/NC(=S)NCc1ccccc1,n,n,12.6µM[quencher],n,n,u
CN(C)c1ncc2nc(-c3cc(F)cc(F)c3)c(=O)n(C[C@H]3CCCO3)c2n1,x,x,x,n,n,x
COc1ccc(N=C2NC(=O)/C(=C/c3ccc(O)c(OC)c3)S2)cc1,n,n,u,n,n,3.5µM
Cc1cc(C(c2nnnn2Cc2ccccc2)N2CCOCC2)c(C)n1-c1ccc2c(c1)OCO2 (centres undefined),u,n,n,n,28µM,u
O=[N+]([O-])c1ccc(/C=N/n2cnc3ccccc32)s1,n,n,25µM[quencher],n,n,14µM
COc1cc(C2CC(=O)N(c3ccc(C)c(Cl)c3)C3=C2C(=O)OC3)cc(OC)c1OC (centres undefined),x,n,n,x,x,n
O=C(/C=C\c1ccco1)c1ccc(NC(=O)c2ccco2)cc1,u,n,u,n,10µM,u
COc1cccc(-c2ccc3c(N)c(C(=O)Nc4ccc(C)c(F)c4)sc3n2)c1,x,n,u,x,x,u
Cc1ccc(Nc2nc(-c3cccs3)cs2)nc1,u,n,22µM[quencher],n,u,16µM
CC(=O)Nc1nc(=S)ss1,n,u,n,n,16µM,u
COC(=O)c1c(NC(=O)c2cccc([N+](=O)[O-])c2)sc(C(N)=O)c1C,n,n,n,n,44.7µM,u
CCC(=O)N1CCN(c2ccc(NC(=O)c3ccc([N+](=O)[O-])o3)cc2Cl)CC1,n,n,u,n,n,11µM
O=C(N/N=C/c1cc(Br)c(Br)o1)c1ccc2c(c1)OCCO2,u,n,u,n,4.5µM,u
CC1CCN(CCCCOc2ccccc2Br)CC1,n,n,n,n,50.1µM,n
O=C(N/N=C/c1ccc(-c2ccccc2)o1)c1ccccc1O,u,n,n,n,n,u
FC(F)(F)c1ccccc1-c1cncnc1NCc1ccccc1,x,x,x,n,n,x
Oc1ccc(N=Nc2cccc(Cl)c2)cc1C=Nc1ccc(N2CCOCC2)cc1,n,n,n,n,n,u
COc1cc(NS(=O)(=O)c2ccc(C)cc2)c2ncccc2c1,n,n,u,n,n,n
O=C(NC(Cc1c[nH]c2ccccc12)C(=O)Nc1ccc(OC(F)(F)F)cc1)c1cccs1 (centres undefined),n,u,7.94µM[quencher],n,n,n
CC1CCN(C(=O)Cn2ncc3c4ccccc4n(Cc4ccc(Cl)cc4)c3c2=O)CC1,x,n,n,x,x,n
C=CC1=C(C)C2=Cc3c(C=C)c(C)c4[n]3[Sn+2][n]3c(c(C)c(CCC(=O)O)c3=CC3=NC(=C4)C(C)=C3CCC(=O)O)=CC1=N2,u,17.8µM,n,n,10µM,u
C/C(=N\Nc1nc(C(C)(C)C)cs1)c1ccc(O)cc1,x,x,x,n,50.1µM,x
SMILES,KDM4E inh,Tau FP inhib,Tau fluor counter,FBPA coupling cs,Sfp inh,Tau fibril ThT
S=C(NCc1cccnc1)Nc1ccc(Oc2ccccc2)cc1,u,n,u,n,40µM,n
CN(C)c1ccc(P(=O)(OC2CCCCC2)C(Nc2ccccc2)c2cccnc2)cc1 (centres undefined),n,n,n,n,n,x
S=c1cnc2ccccc2[nH]1,11µM,n,n,n,20µM,n
COc1ccc(C(=O)Nc2ccccc2-c2nc3ccccc3s2)c(OC)c1,x,u,n,x,x,n
Cc1cc(-c2ccc(N=Nc3ccc4c(S(=O)(=O)O)cc(S(=O)(=O)O)c(N)c4c3O)c(C)c2)ccc1N=Nc1ccc2c(S(=O)(=O)O)cc(S(=O)(=O)O)c(N)c2c1O,u,3.2µM,0.79µM[quencher],-38,10µM!,1.4µM
O=C(Cn1cnc2c(nnn2Cc2ccccc2F)c1=O)NCc1ccco1,n,n,n,n,89.1µM,n
Cc1noc(C)c1C(=O)Nc1c(F)cc(F)cc1Br,n,n,n,n,n,n
COc1cccc(-c2nc(NCCc3c[nH]c4ccc(OC)cc34)c3ccccc3n2)c1,u,u,14µM[quencher],n,n,u

# Source: PubChem (National Center for Advancing Translational Sciences (NCATS))
